Mcl1-Noxa inh: disrupts binding of human Mcl-1 to Noxa peptide; AID 1022; inhibition, % at 21.7 µM; Q07820; hit rate 1.5% among 220,000; TR-FRET Mcl-1/Noxa peptide binding, 2 h;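 active = compounds that cut the protein-peptide binding signal by more than 50% relative to plate controls in a single-dose test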;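 note: His-tagged Mcl-1 with rhodamine Noxa BH3 peptide and terbium anti-His antibody; 0% = Mcl-1 plus Noxa peptide wells and 100% = peptide-only wells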
Target sequence (Q07820 whole entry, looked up): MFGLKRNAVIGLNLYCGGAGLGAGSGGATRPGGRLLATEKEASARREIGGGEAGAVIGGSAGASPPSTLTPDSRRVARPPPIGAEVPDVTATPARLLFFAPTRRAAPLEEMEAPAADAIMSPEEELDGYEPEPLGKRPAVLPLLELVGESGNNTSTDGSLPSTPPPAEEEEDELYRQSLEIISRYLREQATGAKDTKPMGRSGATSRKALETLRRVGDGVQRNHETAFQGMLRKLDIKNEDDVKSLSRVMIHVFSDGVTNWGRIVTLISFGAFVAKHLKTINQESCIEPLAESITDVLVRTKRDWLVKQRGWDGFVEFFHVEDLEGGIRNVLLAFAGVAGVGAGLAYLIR
Bim-Mcl-1: inhibitors of Bim-Mcl-1 interaction, human. Q07820. Bead-based flow cytometry, Bim peptide-Mcl-1 binding. inhibition, % at 10 µM. hit rate 0.1% among 190,000. AID 1009; in the data active = inhibition above about 40%;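 note: 0% = no compound tracer wells and 100% = peptide blocker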
TNF death inh: blocks TNF-alpha induced death of Jurkat FADD-/- cells. hit rate 0.068% among 220,000. AID 463075. activation (protection from cell death), % at 10 µM. Jurkat FADD-/- TNF necroptosis rescue, ATP luminescence, 24 h; 0 = TNF only, 100 = no-TNF cells;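 active = activation, meaning protection from cell death, of at least 50% relative to plate controls; inactive = activation below 50%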;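 note: necroptosis triggered by 40 ng/mL TNF-alpha added together with compound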
Calpain2 inh: inhibitors of pig calpain II; purified calpain II, fluorogenic peptide substrate, 30 min; inhibition, % at 16 µM; hit rate 0.37% among 220,000;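 active = inhibition above about 50%, limit read from the data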
Mcl1-Bid inh: Mcl-1/Bid interaction inhibition | Q07820 | TR-FRET Mcl-1/Bid-Dy647 peptide binding, 1536-well | inhibition, % at 21.7 µM | hit rate 0.97% among 220,000 | AID 1021;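 active = compounds that cut the binding signal by more than half at the single screening dose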;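 note: His-tagged Mcl-1 with europium anti-His antibody binding Bid BH3 peptide; 0% = Mcl-1 plus peptide wells and 100% = peptide-only wells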
zVAD death inh: L929 zVAD cell death inhibition; L929 zVAD necroptosis rescue, ATP luminescence, 24 h; with zVAD 60 µM; AID 1377; viability rescue, % at 10 µM; hit rate 0.38% among 220,000;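 active = activation, scaled between plate controls, above about 75%, limit read from the data; inactive = activation under that limit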;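 note: 0% = zVAD with DMSO and 100% = DMSO alone without zVAD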
Active calls of the source: *; i = inactive; . = no result shown. Most compounds without a hit are left out; they make up all but 2.8% or so of the library.

SMILES | Mcl1-Noxa inh | Bim-Mcl-1 | TNF death inh | Calpain2 inh | Mcl1-Bid inh | zVAD death inh
COC(=O)CSc1nnnn1-c1ccccc1 | -17 | 0 | -3 | -6 | -9 | 0
CCOC(=O)N1CCC(NC(=O)C(NC(=O)C2CCC(C)CC2)C(C)CC)CC1 (centres undefined) | 1 | 1 | -1 | 13 | -34 | 1
Cc1cc(-c2ccccc2)nc(Oc2ccc(C(C)(C)C)cc2)c1S(C)(=O)=O | 7 | -3 | 0 | 48 | -29 | 1
CCC1CCCCN1C(=O)CCc1nnc(Cc2cc(OC)ccc2OC)o1 (centres undefined) | -24 | . | 2 | 9 | -3 | 0
O=C(Nc1ncc(Cc2ccccc2)s1)C1COc2ccccc2O1 (centres undefined) | -9 | -1 | 55* | -7 | -6 | 0
COc1ccc(NC(=O)c2cc3c(=O)n(C)c4ccccc4c3s2)cc1OC | 41 | -3 | -3 | -149 | 55* | 15
CC(C)OC(=O)CSc1nnc(-c2ccccc2)n1N | -17 | -2 | -3 | -18 | -7 | 0
COc1ccc(-c2nc3ccccc3c(=O)n2CCOc2c(C)cccc2C)cc1 | -5 | -21 | 1 | 0 | 0 | 1
N=C1/C(=C/c2cccn2Cc2ccc(Cl)cc2)C(=O)N=C2SC=CN12 | 36 | -1 | 3 | -18 | 54* | 1
COC(=O)c1sccc1NC(=O)c1cc(C)on1 | 1 | 0 | 11 | 13 | 63* | 0
CC(=O)Nc1ccc(N=Cc2c(O)c(C(=O)Nc3ccccc3)cc3ccccc23)cc1 | 84* | -2 | -15 | -181 | 71* | 14
Cc1ccc(OCC(=O)Nc2cnn(CCCC(=O)O)c2)c([N+](=O)[O-])c1 | -2 | -6 | 1 | 22 | -6 | 2
COC(=O)c1c(NC(C)=O)sc2c1CCCC2 | 8 | 0 | -6 | 0 | -19 | 0
COc1ccc(CCN2C(=O)CS/C2=N\NC(=O)c2cccs2)cc1OC | -8 | 3 | 0 | -9 | -41 | 1
COc1cc(/C=C2/C(=O)NN(c3ccc(Cl)cc3)C2=O)ccc1OC(=O)c1ccco1 | 62* | 3 | 1 | -72 | -4 | 0
COc1ccc(CN2CCCC(C(=O)N3CCCC3)C2)cc1 (centres undefined) | -16 | -3 | 1 | -15 | 50 | 1
C/C(=N\NC(=O)Cn1cc([N+](=O)[O-])cn1)c1ccco1 | -13 | . | 1 | -21 | -13 | 0
COc1cccc(CNC(=O)C2CCN(S(=O)(=O)N3CCCCC3)CC2)c1 | 10 | 3 | 1 | -9 | 92* | 0
CCOc1cccc2cc(-c3cn4cc(C)ccc4n3)c(=O)oc12 | 12 | 0 | -7 | -65 | 80* | 0
COc1ccc(/C=N/NC(=O)c2ccc(COc3cccc4cccnc34)cc2)cc1O | 51* | . | -11 | -110 | -44 | 0
O=C(Nc1cccc(Cl)c1)/C(=C\c1cccnc1)NC(=O)c1ccco1 | 11 | 1 | -1 | -10 | -36 | 0
COc1ccc2[nH]c3c(=O)n(Cc4ccc(C(=O)N5CCCC5)cc4)c(=S)[nH]c3c2c1 | 78* | 0 | -1 | -40 | -34 | -2
O=C(NCc1ccccc1)c1ccc2c(=O)n(CC3CCCO3)c(=S)[nH]c2c1 (centres undefined) | 4 | -2 | -7 | 22 | -44 | 0
CC(C)(C)C1CCc2sc(C(=O)NNC(=O)CCl)cc2C1 (centres undefined) | -3 | 2 | -16 | 66* | -25 | 0
O=C(NCCc1ccccc1)N1CCCC(CNS(=O)(=O)Cc2ccccc2)C1 (centres undefined) | 54* | 0 | 0 | 16 | 10 | 0
SMILES | Mcl1-Noxa inh | Bim-Mcl-1 | TNF death inh | Calpain2 inh | Mcl1-Bid inh | zVAD death inh
Cc1ccc(/C=c2\sc3nc(-c4ccccc4Br)nn3c2=O)o1 | 79* | 9 | -2 | -34 | 62* | 0
Cc1ccc(S(=O)(=O)Nc2ncc(C(F)(F)F)cc2Cl)cc1 | 4 | 0 | 0 | -27 | -7 | 1
COc1cc2c(C#N)c(N3CCCCC3)nc(N)c2c(N)n1 | 3 | 1 | -10 | i | -58 | 65
Cc1[nH]c2ccccc2c1/C=N/Nc1ccc([N+](=O)[O-])cc1S(=O)(=O)Nc1ccc(Cl)cc1 | 51* | -2 | -6 | -70 | -13 | 1
CN(C)c1ccc(NC(=O)c2sc(SCC(=O)Nc3nccs3)nc2N)cc1 | 66* | -5 | -8 | -22 | -29 | 45
COc1cccc(C(=O)NNC(=O)Cc2cccs2)c1 | 8 | -4 | 1 | 8 | -3 | 3
O=C(/C=C/c1ccccc1Cl)Nc1ccc(Cl)cn1 | 11 | 3 | 2 | 9 | -38 | 0
CCN(CC)S(=O)(=O)c1ccc(C(=O)OCn2nnc3ccccc3c2=O)cc1 | -10 | 0 | 1 | -6 | 6 | 2
Cc1ccc(NC(=O)c2noc(C(C)C)c2[N+](=O)[O-])cc1 | 8 | -5 | 2 | 58* | -15 | 2
Cc1cccc(N(C)S(=O)(=O)c2ccc3[nH]cc(C(=O)N4CCOCC4)c(=O)c3c2)c1 | 50 | -1 | 1 | -46 | 51* | 0
Cn1c(=O)c2c(nc(N/N=C/c3ccc(OC(=O)c4ccco4)cc3)n2Cc2ccccc2Cl)n(C)c1=O | 14 | -6 | 0 | -16 | -19 | 18
CCN(CC)S(=O)(=O)c1cccc(NC(=O)c2ccc(Sc3nncn3C)c([N+](=O)[O-])c2)c1 | 28 | -2 | -6 | -49 | -44 | -1
NC(=O)c1cnn2c(-c3cccc(C(F)(F)F)c3)ccnc12 | 3 | . | -3 | -125 | 98* | 0
CCOC(=O)N1CCC(NC(=O)c2cc(C(=O)NCC(OC)OC)ccc2CO)CC1 | -2 | -2 | 1 | 16 | -7 | 0
CCOc1ccc(-c2ccc(/C=C3/C(=N)N4C(C)=CSC4=NC3=O)o2)c([N+](=O)[O-])c1 | 66* | 0 | 3 | -86 | 68* | 2
COc1cc(NC(=O)c2ccccc2)c(OC)cc1NC(=O)Cc1cccs1 | 61* | 0 | 1 | -148 | -108 | 58
CNC(=O)NC(=O)COC(=O)c1ccccc1OCc1ccccc1 | 54* | -2 | 0 | -17 | -13 | 3
Cc1ccc(NC(=O)c2noc3c2CCC3)cc1C | 54* | -1 | 0 | -38 | -50 | 27
COc1ccccc1-c1nnc(SCC(=O)Nc2c(Cl)cccc2Cl)o1 | 2 | 3 | 1 | -4 | -17 | 0
Cc1ccccc1C(=O)NC(=S)Nc1sc2c(c1C#N)CCCC2 | 6 | -3 | 0 | -104 | 93* | 0
COc1ccc(-c2nn3cnnc3s2)cc1OC | -6 | 1 | -5 | -40 | 53* | 1
O=C(CNC(=O)c1ccccc1F)N/N=C/c1cc(Br)ccc1OC(=O)/C=C/c1ccco1 | 14 | -5 | -8 | -191 | -28 | 3
COc1ccc(CNc2cc([N+](=O)[O-])ccc2OC)cc1 | 11 | 2 | -3 | 4 | -14 | 0
Cc1ccc(-c2ccc(/C=C3/NC(=O)NC3=O)o2)cc1[N+](=O)[O-] | 77* | 2 | -4 | -70 | 73* | 0
Cc1ccccc1/C=N\NC(=O)c1ccccc1-n1cccc1 | 8 | 0 | 1 | -5 | -27 | 2
